Rows were chosen to be rich in hits. Some 4.1% of all compounds tested hit in one or more screens of this group.
DAX1 inh-1 – inhibitors of DAX1 repression of SF-1 activated StAR promoter | HEK293T StAR-luciferase reporter, SF-1/DAX-1 repression relief | inhibition, % at 6.8 µM | 370,000 compounds, 1.1% hits | AID 652010;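 active means inhibition above the mean over all tested compounds plus 3 SD, cut at about 3.6% in these data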;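 further: 0% = DAX-1 cells with DMSO and 100% = cells lacking DAX-1 with DMSO; higher inhibition means more luminescence from relief of DAX-1 repression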
hgDAF-12 ag – hgDAF-12 agonism, primary luciferase screen. activation, % at 6.8 µM. AID 687014. 370,000 compounds, 1.8% hits. HEK293 GAL4-hgDAF12 UAS-luciferase reporter, agonist luminescence; normalized to butyrate control;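 active means activation above a cutoff set at the mean of all screened compounds plus 3 SD, cut at about 10% in these data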;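 further: 0% = DMSO wells and 100% = sodium butyrate wells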
hcDAF12 agonist – activates DAF-12 receptor from parasite H. contortus; HEK293 hcDAF-12 lit1-tk-luc reporter, luminescence; 0% DMSO, 100% Δ7-dafachronic acid; activation, % at 6.8 µM; 370,000 compounds, 1.4% hits; AID 652067;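 active means activation above the mean of all tested compounds plus 3 SD, cut at about 5.5% in these data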;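 further: 100% = response to 3 µM Δ7-dafachronic acid high control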
ssDAF-12 act – activators of S. stercoralis DAF-12 nuclear receptor | AID 652126 | activation, % at 6.8 µM | HEK293 ssDAF-12/GRIP1 lit1-tk-luc reporter, luminescence; % of 3 µM dafachronic acid response | 370,000 compounds, 1% hits;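 active means activation above the mean over all tested compounds plus 3 SD, cut at about 0.9% in these data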;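 further: 0% = DMSO-only wells and 100% = 3 µM delta7-dafachronic acid wells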
DAX1 inh-2 – inhibits human nuclear receptor DAX1. AID 504766. P51843. inhibition, % at 6.75 µM. HEK293 Gal4-DAX1 luciferase reporter, luminescence. 340,000 compounds, 0.99% hits;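 active means inhibition above the mean over all tested compounds plus 3 SD, cut at about 4.2% in these data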;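 further: 0% = DAX1-transfected cells with DMSO and 100% = empty-vector control cells with DMSO; inhibition shows as a rise in luminescence from relieved DAX1 repression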
Target sequence (P51843 207-470 limits assumed): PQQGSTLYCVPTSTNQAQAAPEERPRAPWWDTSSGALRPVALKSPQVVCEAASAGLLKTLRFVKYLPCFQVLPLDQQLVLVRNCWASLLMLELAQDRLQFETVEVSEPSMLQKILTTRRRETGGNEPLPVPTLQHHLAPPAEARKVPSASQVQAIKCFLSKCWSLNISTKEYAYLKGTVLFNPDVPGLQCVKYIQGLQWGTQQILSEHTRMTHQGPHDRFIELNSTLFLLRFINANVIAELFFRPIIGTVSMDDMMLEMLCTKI
LXRb hcDAF ctr – LXR-beta agonism as hcDAF-12 counter-screen | shares compounds with hcDAF12 agonist | HEK293 Gal4-LXR tk-luc reporter, luminescence, 24 h; normalized: DMSO 0%, positive control 100% | activation, % at 6.8 µM | 3,400 tested, under 10 active;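 active means mean percent activation of the reporter above a cutoff set as the average over tested compounds plus their standard deviation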
hcDAF12 conf – hcDAF-12 agonism, confirmation assay; shares compounds with hcDAF12 agonist; activation, % at 6.8 µM; HEK293 hcDAF-12 lit1-tk-luc reporter, luminescence; % of Δ7-dafachronic acid response; 3,400 compounds, 61% hits; AID 743032;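 active means mean activation across triplicate tests above the threshold derived from the earlier primary screen, cut at about 5.5% in these data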;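 further: 0% = DMSO only wells and 100% = 3 µM Δ7-dafachronic acid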
Starred values were filed as active, the others as inactive; · = no result given.

SMILES	DAX1 inh-1	hgDAF-12 ag	hcDAF12 agonist	ssDAF-12 act	DAX1 inh-2	LXRb hcDAF ctr	hcDAF12 conf
Cc1cc(C(=O)COC(=O)c2nccnc2N)c(C)n1C	2	8	3	-1	1	·	·
CCC(C)Nc1nc(-c2c[nH]c3ccccc23)cs1 (stereo unspecified)	0	7	8.8*	1	1	0	5
COc1cc(OC)c(NC(=O)c2ccc(F)cc2)cc1Cl	0	2	1	0	0	·	·
O=C(C(=O)N1CCC(CNS(=O)(=O)c2ccccc2)CC1)c1cc2ccccc2o1	0	-2	-1	-2	·	·	·
O=C1CCN(Cc2ccccc2)C=C1c1ccc2ccccc2c1	2	11*	9.4*	1.0*	3	1	7.0*
CCn1c(SCC(=O)NC2CC2)nnc1-c1ccc(OC)cc1	1	1	-1	0	0	·	·
O=c1c2ccccc2n(Cc2ccno2)n1[C@@H](Cc1ccccc1)Cn1cc(-c2ccc(-c3ccccc3)cc2)nn1	-1	-5	-3	-1	·	·	·
CCOc1ccc(Br)cc1C(=O)N/N=C/c1c[nH]c2ccccc12	0	2	0	-1	3	·	·
Clc1ccc([C@H]2OC[C@@]3(CNCCc4c[nH]c5ccccc45)CS[C@H](c4ccc(Cl)cc4)N23)cc1	0	1	-1	-1	·	·	·
C[C@@H]1CN(C(=O)c2nc3ccc(Cl)cn3c2CN(C)CCc2cnn(C)c2)C[C@H](C)O1	0	0	3	-1	1	·	·
COc1ccc2[nH]cc(C(C)c3c[nH]c4ccccc34)c2c1 (stereo unspecified)	-1	2	4	0	·	·	·
CCc1cc(/C(Cc2ccccn2)=N\Nc2ccccc2)c(O)cc1O	0	5	4	-2	-1	·	·
Cc1nc2ccc(S(=O)(=O)NCC(=O)NCc3ccccc3C)cc2s1	-1	0	-1	-1	·	·	·
Nc1ccc2nc(-c3ccccc3)sc2c1	2	11*	9.7*	0	-3	2	7.1*
Oc1ccccc1-c1n[nH]c(-c2ccccc2O)n1	-1	13*	7.1*	1.4*	2	1	9.6*
Cc1cc(OCc2ccc(C(=O)NN=C3CCCC3)cc2)ccc1Cl	0	8	9.9*	0	0	0	9.4*
COc1ccccc1Cc1c(-c2ccc(C)cc2)nc2cc(C)c(Br)c(C)n12	3	12*	9.9*	1.9*	·	0	11*
O=C1c2cccc3cccc(c23)C(=O)N1CCc1ccccc1	2	8	14*	2.1*	1	1	9.4*
O=C(NCc1ccco1)C1CCN(S(=O)(=O)c2cccc3cccnc23)CC1	0	1	1	-2	2	·	·
Cc1cc(C(=O)NC(Cc2c[nH]c3ccccc23)C(=O)O)c(C)o1 (stereo unspecified)	0	1	2	0	1	·	·
CC(C)c1onc(C(=O)Nc2sc3c(c2C#N)CCC3)c1[N+](=O)[O-]	0	-2	1	-1	2	·	·
CCOC(=O)c1c(C)oc2c1c1c(c3ccccc32)OCN(CCCC(=O)O)C1	2	7	8.9*	1.2*	5.0*	1	12*
O=S1(=O)CC(N2CCN(CCO)CC2)CN1Cc1cn(Cc2ccccc2C(F)(F)F)nn1 (stereo unspecified)	-1	-1	0	-1	·	·	·
CCOC(=O)C1=CCN(S(=O)(=O)c2cccc(Cl)c2)C1c1ccc(Cl)c(Cl)c1 (stereo unspecified)	-2	-1	-1	-1	·	·	·
Cc1ccc(C)c(NC(=O)Cn2cnc3c(oc4ccccc43)c2=O)c1	1	3	-1	-1	-1	·	·
SMILES	DAX1 inh-1	hgDAF-12 ag	hcDAF12 agonist	ssDAF-12 act	DAX1 inh-2	LXRb hcDAF ctr	hcDAF12 conf
CCc1cc2c(N[C@@H](Cc3c[nH]c4ccccc34)C(=O)O)ncnc2s1	1	2	8.0*	0	-1	0	4
COc1cccc(CNC(=O)[C@H]2CCCN2C(=O)[C@H]2CCCN2C(=O)c2cccc(Cl)c2)c1	0	-1	0	-1	·	·	·
CCCCc1ccc(NC(=O)CC(C)(C)C)cc1	2	13*	7.0*	0	-1	0	4
COc1ccc(N2CCN(C(=O)COC(=O)[C@@H](NC(=O)OCc3ccccc3)C(C)C)CC2)cc1	0	-3	-1	-2	0	·	·
COc1ccc2c(c1)CO[C@H]([C@H](O)CO)[C@H]2/C=C/c1ccccc1	0	0	-1	-1	·	·	·
O=C(NCc1c(Cl)cccc1Oc1ccccc1)c1ccccc1	-1	0	-1	-1	0	·	·
Cc1c(C)n(Cc2ccc(-c3ccccc3C(=O)O)cc2)c2ccc(C(=O)N[C@@H](C)c3ccc([N+](=O)[O-])cc3)cc12	0	5	-2	-1	·	·	·
O=C(OCc1cn(Cc2ccccc2)nn1)N1CCCC1	-1	-5	-1	-1	·	·	·
c1ccc(-c2cc3cc4c(cc3cn2)OCO4)cc1	2	13*	8.1*	1.4*	3	2	8.5*
O=C(CNc1ccccc1C(=O)O)c1ccccc1	1	1	7.7*	1	1	0	0
Nc1cccc2c1C(=O)N(CCOc1ccccc1F)C2=O	3	11*	18*	1.9*	1	2	18*
Clc1ccccc1-c1cc2nc(NCCCn3ccnc3)ccn2n1	1	8	7.2*	0	·	1	3
C/C(=N\Nc1ccc(Cl)c(C(=O)O)c1)c1ccc(Br)s1	0	3	2	0	2	·	·
O=C(NC1CCCCN(Cc2cccc(F)c2)C1=O)c1cccc(C(F)(F)F)c1 (stereo unspecified)	0	2	2	-1	·	·	·
COc1ccccc1C1CC(c2cccs2)=NN1C(=O)CCC(=O)O (stereo unspecified)	0	8	7.0*	0	-1	0	3
COc1ccc(C(=O)/C=C(\C)Nc2ccc3c(c2)OCO3)cc1	0	7	7.2*	0	0	1	5
O=C(Nc1ccc(Cl)cn1)c1ccc2ccccc2n1	0	7	7.8*	1.4*	2	1	17*
CC(=O)Oc1ccc(C(=O)[C@H]2[C@H]3C(=O)N(c4ccccc4)C(=O)[C@H]3[C@@H]3C=CC=NN32)cc1	0	2	8.1*	0	3	0	5
Clc1ccccc1-c1nc(-c2ccccc2)n[nH]1	3	12*	15*	1	4	1	6.6*
CNC(C#Cc1ccccc1)c1ccccc1C(F)(F)F (stereo unspecified)	·	0	-2	-1	·	·	·
COC(=O)[C@]12C[C@H](CC(=O)NCCC(C)C)C(=O)N(CCC3=CCCCC3)C1=C[C@H](C(C)(C)C)O[C@@H]2C	1	5	0	-1	·	·	·
COc1cc2c(cc1NC(=O)C1CCCO1)oc1ccccc12 (stereo unspecified)	3	15*	12*	2.3*	1	1	17*

Compound activity: PubChem BioAssay, The Scripps Research Institute Molecular Screening Center
